The text below walks through data of the supplement of paper PMC12632987.

B1: LC3A_45_1977 (protein)
chain: MAEATLDVLVPRELAEAALEALKRGAERLLEERGPGVEVDLEALEESYRATRDEEEVLLTVRIRAPTRQEALDLADELVEELERELGRPVAAAISVEELP
B2: LC3A_59_2019 (protein)
chain: MEEIEEYREKLREAIDNIDEFVEIVREGLEKFKDDKEKVEALLEEVMEVIVEELGADPEEAEKVLKRMKEIFKTEKDKEKAIELVVDEIRDLLLLTPIEE
B3: LC3A_3_1859 (protein)
chain: MEEIKKEIIELLKSLGRSEEVIEAAERLANLLIERGYKEALETLLEELKKLKDVSDEILLAMFEDLIEALETEDLSEEELIERIEEEARIALNDQEIEEL
B4: LC3A_17_549 (protein)
chain: MEEIKKELEKLLKELEALVKELEKYDPEAAKKLKKKLKEAKKLLEEGKLKEAAETLAEAARELANKLDELEPKHGNEASVLAMEASGLELEAIGLLLKLE
B5: LC3A_3_1857 (protein)
chain: MEEIKKEILELLKKLGRSEETIKAAEELADALIKRGYKKALEKLLEELKKLKNASDELLLDMFKELLAALENEKLNEEELIKKIEEEAKIVKNEQEIIEL
B6: LC3A_147_450 (protein)
chain: VLYEITVDILFKNDPELAEEVEEEIKEIAEKYGGEVEVEREVEQETPTTTLYFVRVTIKFEDEEKALEAEQEISELLDETAKKHPEKFVGAMISIEKIEE
B7: LC3A_28_755 (protein)
chain: ADIEGTIKEAIERAKKAKEEGKEEVIEITVPAGATQADIDKVIEGMEEIAEINKDMKRTTILVNVEAGVAQENLDKLIDAGEEIEEKYPNVTVIFALDEE
B8: LC3A_28_1202 (protein)
chain: SATKAAADAALAEAKALLAAGEEGVVELVVEGKITEEETQYVIDKLEEIAELAAKSGKISIVLDISGEVPEEHQQKLIDKADELEKKYPNVNIIVALEER
B9: LC3A_3_1805 (protein)
chain: ADERIEALLEELRAAGASEETIAAAREVLTLLRERGYLEALETLIEGLRELLDAPDELRLDLLEDVLEYLETNDASEEEVTEFIKEEIRLARSESEIEEL
B10: LC3A_28_1235 (protein)
chain: NAVEKQIEAAKAEVEAAVAAGEEALVELTVTKETTEEDVEKIIKAMEEIAALAATLPALTIIIDVERGVKQEHIDKLADAADAIEAKYPNVTVIIALEEE
B11: LC3A_17_592 (protein)
chain: SEEIKKEIEELLKELKKLIKKMKELGIPEAKEIEKLLKEAEKALKEGDLKKAAELLAKAADLAADALEEKEEELGSEASVLEMEANGLELRAIGILLKLD
B12: LC3A_17_590 (protein)
chain: SEEIREELEELLKELKELIKEAKKLGIPEAKEVEKLLKEAEKALKEGKLREAAELLREAADLLADALEEIEEELGSKASVLEMEANGLALRAEGILLKLE
B13: LC3A_28_956 (protein)
chain: SALEEALKKAIEEAKKAAEKGEPAVITIKVPGDADEEDIEKVIEALREIAEILKDVKGAAIIVDVDGKVKQEHIDKIAEEAERIEKEYPNVTVIIALDEE
B14: LC3A_3_1793 (protein)
chain: AQARIDALLAELRAAGKSDETLAAVRAAATALADRGYEEALATFIEELRELIDAPDEILLDLAEEVLRLIEEEDLDEEELTERIKELAELARNEAEIIEL
B15: LC3A_free_8_2441 (protein)
chain: SNQELVDAALKLLDELEEEIEKKAKELGLDETDIGLLLLEVGSAISEVISLSDASPEEILKATKEDLEEIIKLAEEINKELAKIVKEKAEKILKELEKLL
B16: LC3A_28_693 (protein)
chain: SAIDKQIAAARAEADAAIAAGEEATLTITVTADTTQADVDRIMAAIEEIAARMAASAKLNIIIDVEAGVPQEHLDRLADFGDALAARYPNVNIIIALDED
B17: LC3A_free_39_2217 (protein)
chain: SMEEIEKLIKEIAEEGGIDYEYVKKKIEEIKEVAGLSDEQILELVKAILEAVKAGADAKEILERILKLAKELKEEGKSPEEIAKELLEEIEDFRNLIPLD
B18: LC3A_free_39_2214 (protein)
chain: SEEELEELIKEVAKESGLDYEYIKKKIEEIKEIAGLSLEQMKELVKAILEAVKAGADAEEILKRILALAKELKAAGKSPEEIAEALIEEAEDFRNLIPLD
B19: LC3A_free_39_2288 (protein)
chain: SMEELEKAVKRLAELLDKIEGVTEEEKQTILEAAKKSLETAKAILEALETIEKDGGDVAEAAKRIAAKIKELEAAGKSLEEMTEEIIALTKDLVNLIPID
B20: LC3A_3_1447 (protein)
chain: AEELREEALELLRERGASPETIAAAEELFDALIEKGYLEAMELVLEFLKEVKDASDEFLLETFKDLLELVLTSDDSPEEMKKKIEEELSAFRSELEIEEL
B21: LC3A_3_1892 (protein)
chain: LEERVEETVERLKEAGASEETIELFLEAAELLLERGYYEALETLIDEVEELIDLPDEILLDFLEEVLEVLETEDLSEEELIERIKELARLAKNEGEIEEL
B22: LC3A_3_1891 (protein)
chain: LEERIERTEELLREKGASEETIELFRKVMELLKARGYEEALKTLIEEVEELADLPDEILLDFLEEVLEVLETEDLSEEELIKKIKELARLARNEGEIIEL
B23: LC3A_3_1875 (protein)
chain: MDEKIEETIELLKEAGASEETIEKFEEVAELLKERGYEEALETLIEEVKKLAGTSDEILLDFLEEVLEVLKTKDLSEEELIEEIKRIARLALNEAEIIEL
B24: LC3A_28_685 (protein)
chain: SKTEEDLKKALEEAEEALKKGEPTVVRINVYGDVTEEELEKVLKALEEIAKILNKIPGSAIIVDIDADVDEEFEDKIIDKAEELEKKYPNVTIIIALEER
B25: LC3A_28_1013 (protein)
chain: MSIVEETKKKIEEALKEAEKGEDAYLEVEITSEATQEEVEEVLELIEKAAKEVSKLPNVKLYVVIYDDSNQENHQLIVDAADRIEEKYPNVHVIVAYDDE
B26: LC3A_45_1937 (protein)
chain: MYLATIDLIVPRELAEEALALAEEIARELEEENDGKVEVDLETLRESYEATRDEEDVLLVVKIYAETEELALDVADRLVDRLRAALGPRVAAIISVEEVP
B27: LC3A_free_46_2420 (protein)
chain: MTLDIDIDVLAKTEETAKAVAKELTKTLEDTAKELGVKVEIKVEIEKLEDGTYYVHIDATFTGVTEEQAQQIEDKVIDKVEELEKKYPEILGSIISSELE
B28: LC3A_free_26_2152 (protein)
chain: DIFIDLVELDKAIELLEKALKLLEEDKNASEELKKLVKEALKKAEEMTLESLEEAKKLVEEALKLLEKDKSLSEEKKKELKKLLEEALKLLEKNIEIAKS
B29: LC3A_28_1030 (protein)
chain: AALKAAAAAALAEARAQFEAGEEAVVTLDVGDVPTAEAKAVVTAFLAELRALSAEYGGRKVSVVINYDGDQATLDAIIDAAEAAEAEDPNLTVIIAYADN

In all, about 2,300 sequences were measured (“median log2 fold change of GCK-ALFA target abundance (FLAG IP / Myc IP barcode read proportion)”: median about 0.095, lowest 2% from about -0.47 on). This is one part of a sample in which the lowest values are shown more often than they occur.

For the assay, the target named is MAP1LC3A, Q9H492. The assay is described as follows: median log2 fold change of GCK-ALFA target abundance (FLAG IP / Myc IP barcode read proportion) (log2 ratio); each designed protein is fused to an ALFA-tag nanobody in HEK293 cells to bring the named protein to FLAG-tagged glucokinase (GCK); Myc marks an untargeted standard; higher = target protein stabilised (more abundant). The note with it: target protein: 3xFLAG-MCP-GCK-ALFA reporter; HEK293 landing pad (RPLP). As to the method: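 LABEL-seq trans screen in HEK293 landing-pad cells. Each de novo designed 100-aa effector handle, binding the indicated effector (E3 ligase, DUB or autophagy protein), is fused to a constant NbALFA target handle and induced with 2 ug/mL doxycycline. A FLAG-MCP-GCK-ALFA target and a Myc-MCP standard reporter were transfected, and after 48 h circRNA barcodes were recovered by anti-FLAG and anti-Myc IP and sequenced. The value is the median across barcodes (at least 3 per design) of log2(FLAG/Myc read-proportion ratio), with the two transfection replicates pooled. Negative values mean degradation and positive values mean stabilisation of the target.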
For B1, the “median log2 fold change” value is 0.107.

As for B2, the “median log2 fold change” value is -0.514.

Consider B3, for which the “median log2 fold change” value came to 0.169.

As to B4, the “median log2 fold change” value worked out at 0.207.

As for B5, the “median log2 fold change” value amounted to 0.117.

For B6, the “median log2 fold change” value was -0.716.

Turning to B7, the “median log2 fold change” value is -0.196.

Regarding B8, the “median log2 fold change” value was -0.206.

On to B9, for which the “median log2 fold change” value is -0.0069.

As for B10, the “median log2 fold change” value is 0.0727.

For the molecule B11, the “median log2 fold change” value was -0.636.

With B12, the “median log2 fold change” value amounted to 0.0276.

Take B13: the “median log2 fold change” value is -0.0851.

With B14, the “median log2 fold change” value amounted to 0.139.

As to B15, the “median log2 fold change” value amounted to 0.0457.

Consider B16, for which the “median log2 fold change” value worked out at 0.211.

Take B17: the “median log2 fold change” value was -0.012.

As for B18, the “median log2 fold change” value is -0.832.

As to B19, the “median log2 fold change” value was determined as 0.326.

In the case of B20, the “median log2 fold change” value was found to be 0.173.

For B21, the “median log2 fold change” value was -0.691.

Turning to B22, the “median log2 fold change” value was -0.0314.

B23: the “median log2 fold change” value was found to be 0.289.

With B24, the “median log2 fold change” value was -0.264.

B25: the “median log2 fold change” value is -0.261.

As for B26, the “median log2 fold change” value was -0.359.

In the case of B27, the “median log2 fold change” value was -0.177.

Turning to B28, the “median log2 fold change” value was determined as 0.192.

Turning to B29, the “median log2 fold change” value is -0.268.
